In experiment [1] the target is Rap guanine nucleotide exchange factor 3 (Homo sapiens) (UniProt O95398). The experiment in a line: Confirmatory qHTS for antagonist of cAMP-regulated guanine nucleotide exchange factor 3 (EPAC1) (AID 1645880). Also: nearly all actives have a fitted effect of over 55% in size. Also: potency is read from the fitted curve at half-maximal effect.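 As to activity, negative = inhibition: plate controls were DMSO only for no effect and full effect of the ATA control for full effect.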 Conditions: EPAC1 Rap1B-BODIPY-GDP exchange, fluorescence; activity, negative = inhibition: at 115 µM (top of the series). The method, boiled down:
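Nucleotide exchange uses 100 nM EPAC1, 250 nM RAP1B-BODIPY-GDP and 50 uM GDP, with compounds in a concentration-titration series. After 5 min at room temperature, fluorescence (480 nm ex/540 nm em) is read every 5 min for 30 min. Data are normalized to control ATA and DMSO.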

For experiment [2], the target named is Rap guanine nucleotide exchange factor 4 (Homo sapiens) (UniProt Q8WZA2). Briefly: Confirmatory qHTS for agonist of cAMP-regulated guanine nucleotide exchange factor 4 (EPAC2) (AID 1645884;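 also: nucleotide exchange releases bodipy-GDP from Rap1 and this lowers its fluorescence; nearly all actives have a fitted effect of over 65% in size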; also: potency is read from the fitted curve at half-maximal effect; as to activation: % is scaled to controls: 0 for no effect and ±100 for the full control effect). (Quantitative high-throughput screening tests each substance at several concentrations.)
Rap guanine nucleotide exchange factor 4 (Homo sapiens), sequence (Q8WZA2 whole entry, looked up): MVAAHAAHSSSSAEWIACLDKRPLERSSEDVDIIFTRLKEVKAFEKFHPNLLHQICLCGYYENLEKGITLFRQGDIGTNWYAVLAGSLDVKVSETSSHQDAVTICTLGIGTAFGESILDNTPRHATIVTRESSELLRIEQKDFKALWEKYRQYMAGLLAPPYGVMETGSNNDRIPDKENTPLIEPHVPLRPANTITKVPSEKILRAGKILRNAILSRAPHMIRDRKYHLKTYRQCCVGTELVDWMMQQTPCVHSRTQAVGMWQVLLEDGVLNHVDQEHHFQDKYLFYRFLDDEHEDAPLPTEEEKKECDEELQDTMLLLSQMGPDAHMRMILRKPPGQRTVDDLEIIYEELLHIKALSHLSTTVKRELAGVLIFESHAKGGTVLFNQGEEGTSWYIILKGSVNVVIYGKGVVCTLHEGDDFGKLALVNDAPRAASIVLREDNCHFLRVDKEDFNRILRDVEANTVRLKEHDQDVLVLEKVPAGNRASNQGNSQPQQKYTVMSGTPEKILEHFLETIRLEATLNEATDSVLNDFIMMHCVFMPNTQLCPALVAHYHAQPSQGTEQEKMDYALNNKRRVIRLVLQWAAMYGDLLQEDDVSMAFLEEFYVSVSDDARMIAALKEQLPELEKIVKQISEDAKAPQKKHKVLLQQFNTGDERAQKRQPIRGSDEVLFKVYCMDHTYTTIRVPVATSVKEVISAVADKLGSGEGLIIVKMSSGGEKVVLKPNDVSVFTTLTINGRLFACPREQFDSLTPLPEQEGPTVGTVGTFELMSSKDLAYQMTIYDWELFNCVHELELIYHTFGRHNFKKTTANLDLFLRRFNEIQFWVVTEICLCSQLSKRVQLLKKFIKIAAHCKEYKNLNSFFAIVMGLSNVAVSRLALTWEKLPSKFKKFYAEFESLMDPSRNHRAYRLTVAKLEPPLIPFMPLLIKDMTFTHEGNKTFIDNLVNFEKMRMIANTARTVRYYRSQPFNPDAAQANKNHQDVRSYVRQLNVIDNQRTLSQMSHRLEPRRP
The target is the same in experiment [3]. Briefly: Confirmatory qHTS for antagonist of cAMP-regulated guanine nucleotide exchange factor 4 (EPAC2) (AID 1645885). Also: nearly all actives have a fitted effect of over 25% in size. Also: potency is read from the fitted curve at half-maximal effect. As to activity change, negative = inhibition: % is scaled to controls: 0 for no effect and ±100 for the full control effect.
For experiment [4], the target named is Rap guanine nucleotide exchange factor 3 (Homo sapiens) (UniProt O95398). Briefly: Counterscreen qHTS for antagonist of cAMP-regulated guanine nucleotide exchange factor 3 (EPAC1) (AID 1645888).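 Also: fluorescence loss as bound BODIPY-GDP is released from Rap1B; % of control where 0% means no effect.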 The method, boiled down:
(§1)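 Rap1B-BODIPY-GDP 250 nM + GDP 50 uM; cpds 7-pt, final 9.74 nM–152 uM (activator mode) or from 7.32 nM upwards (inhibitor mode); RT; FI 480/540 nm at 5 and 30 min, then ± cAMP, reread.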
(A counterscreen serves to expose hits that act by an unwanted route or on another target.)

The target is the same in experiment [5]. The experiment in a line: Counterscreen qHTS for agonist of cAMP-regulated guanine nucleotide exchange factor 3 (EPAC1) (AID 1645889). Also: nearly all actives have a fitted effect of over 40% in size. Also: potency is read from the fitted curve at half-maximal effect. As to activation: % of control where 0% means no effect. In a few lines: as §1
Experiment [6] concerns the target Tumor susceptibility gene 101 protein (Homo sapiens) (UniProt Q99816). The experiment in a line: qHTS Assay for Iinhibitors of HIV-1 Budding by Blocking the Interaction of PTAP/TSG101: Hit Validation (AID 651600). Also: potency is read from the fitted curve at half-maximal effect; nearly all actives have a fitted effect of over 70% in size. The method, boiled down: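 Fluorescence polarization binding assay: Tsg101 binding domain (10 uM) mixed with compounds and FITC-labeled PTAP peptide (50 nM) in HEPES pH 7.5, 0.15 M NaCl, 0.01% Tween 20, EDTA, TCEP; 20 min at r.t.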

Structures are written as SMILES. Results filed as inconclusive are left out. A number with no mark means an inactive call. Calls of active or inactive are those of the source. Calls follow the shape of the dose curve; as a rule, active = well fitted curve in the direction sought with a large enough effect; inconclusive = small, poorly fitted or top-dose-only effect, or another doubt; inactive = no such curve, though single readings can be large; an effect the other way counts as inactive or inconclusive.

Rap guanine nucleotide exchange factor 3 (Homo sapiens), sequence (O95398 whole entry, looked up): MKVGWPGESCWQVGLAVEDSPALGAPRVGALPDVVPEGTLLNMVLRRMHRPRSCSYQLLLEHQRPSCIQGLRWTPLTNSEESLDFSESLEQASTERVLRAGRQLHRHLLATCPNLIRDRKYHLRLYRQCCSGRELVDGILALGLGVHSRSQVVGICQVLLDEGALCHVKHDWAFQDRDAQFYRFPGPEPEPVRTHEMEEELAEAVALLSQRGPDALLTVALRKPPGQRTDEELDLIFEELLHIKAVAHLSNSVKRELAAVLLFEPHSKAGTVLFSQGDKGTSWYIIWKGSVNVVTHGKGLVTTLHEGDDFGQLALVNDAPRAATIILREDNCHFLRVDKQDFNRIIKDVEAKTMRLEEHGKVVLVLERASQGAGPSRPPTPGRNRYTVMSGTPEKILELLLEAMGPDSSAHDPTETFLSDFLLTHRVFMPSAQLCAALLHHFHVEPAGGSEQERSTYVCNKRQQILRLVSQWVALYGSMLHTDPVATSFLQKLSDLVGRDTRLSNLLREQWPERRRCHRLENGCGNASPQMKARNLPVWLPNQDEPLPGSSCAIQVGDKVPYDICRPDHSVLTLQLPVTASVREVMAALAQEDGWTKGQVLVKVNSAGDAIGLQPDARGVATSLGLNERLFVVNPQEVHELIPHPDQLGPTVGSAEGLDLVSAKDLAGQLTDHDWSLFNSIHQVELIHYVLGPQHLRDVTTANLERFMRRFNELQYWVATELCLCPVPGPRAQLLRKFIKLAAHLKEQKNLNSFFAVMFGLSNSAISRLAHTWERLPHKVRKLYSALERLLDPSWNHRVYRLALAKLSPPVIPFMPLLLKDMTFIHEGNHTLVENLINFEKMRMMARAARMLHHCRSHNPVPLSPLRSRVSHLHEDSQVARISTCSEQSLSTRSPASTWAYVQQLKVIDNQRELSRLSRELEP
Tumor susceptibility gene 101 protein (Homo sapiens), sequence (Q99816 whole entry, looked up, the tested form may be a part): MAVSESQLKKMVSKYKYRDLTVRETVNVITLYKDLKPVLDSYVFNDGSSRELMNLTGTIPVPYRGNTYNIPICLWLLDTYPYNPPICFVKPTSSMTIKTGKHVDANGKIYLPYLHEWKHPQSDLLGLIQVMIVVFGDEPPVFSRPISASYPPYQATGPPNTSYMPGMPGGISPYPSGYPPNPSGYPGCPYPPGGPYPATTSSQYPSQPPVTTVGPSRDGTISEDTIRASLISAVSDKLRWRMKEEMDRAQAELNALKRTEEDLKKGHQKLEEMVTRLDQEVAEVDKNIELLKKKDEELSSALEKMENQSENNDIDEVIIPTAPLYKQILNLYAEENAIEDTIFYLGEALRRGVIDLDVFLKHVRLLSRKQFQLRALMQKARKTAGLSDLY

On to `Cc1ccc(S(=O)(=O)N2CCN(C(=O)c3ccc4c(c3)OCO4)CC2)cc1`, for which the Potency entry in experiment [1] and in experiment [3] was “inactive” throughout. Moreover, the activation in experiment [2] is 0.378% [at 17.1 µM, percent relative to cAMP agonist control]; in experiment [5] it was 24.8% [at 30.8 µM]. Moreover, the activity change, negative = inhibition in experiment [4] was -2% [at 30.8 µM].
`O=c1oc2cc(O)ccc2cc1-c1nc2c(s1)CCc1ccccc1-2`: the Potency entry in experiment [1], in experiment [3], in experiment [4] and in experiment [5] was “inactive” each time. The Potency in experiment [2] was 100 µM (active).
As for `CCN(CC)c1ccc2cc(-c3nc(-c4ccccc4)no3)c(=O)oc2c1`, the Potency entry in experiment [1] and in experiment [4] was “inactive” each time. Also, the Potency in experiment [2] was 31.6 µM (active); in experiment [3], 6.01 µM (active); in experiment [5], 56.2 µM (active).
Turning to `COC(=O)c1c(NC(=O)c2ccc(S(=O)(=O)N(C)C3CCCCC3)cc2)sc2c1CCN(C)C2`, the Potency result in experiment [1], in experiment [2], in experiment [3] and in experiment [4] was “inactive” each time. Further, the Potency in experiment [5] is 89.1 µM (active).
Consider `N#CC(Sc1ccccn1)c1ccc(Cl)cc1Cl` (configuration not stated), for which the Potency entry in experiment [1], in experiment [2], in experiment [3], in experiment [4] and in experiment [5] was “inactive” in each case.
As for `COc1cc(/C=C(\C#N)c2nc3ccccc3o2)ccc1O`, the Potency entry in experiment [1] and in experiment [3] was “inactive” in each case. The activation in experiment [2] was 7.08% [at 17.1 µM, percent relative to cAMP agonist control]; in experiment [5], 23.5% [at 30.8 µM]. Besides, the activity change, negative = inhibition in experiment [4] was 3.99% [at 30.8 µM].
`COc1ccc(NC2c3ccccc3C(=O)N2c2ccccn2)cc1Cl` (configuration not stated): the Potency result in experiment [1], in experiment [2], in experiment [3], in experiment [4] and in experiment [5] was “inactive” throughout.
As to `O=C(c1ccco1)N1CCN(c2cc(=O)n(C3CCCCC3)c(=O)[nH]2)CC1`, the Potency result in experiment [1], in experiment [2], in experiment [3], in experiment [4] and in experiment [5] was “inactive” throughout.
As to `Cc1cccc(-n2c(N)c(-c3nc4ccccc4n3C)c3nc4ccccc4nc32)c1`, the Potency entry in experiment [1] and in experiment [3] was “inactive” in each case. Further, in experiment [2], the activation is 17.4% [at 17.1 µM, percent relative to cAMP agonist control]. The activity change, negative = inhibition in experiment [4] is -16.7% [at 30.8 µM].
With `COc1cc(C2CC(=O)Oc3cc(C)cc(C)c32)cc(OC)c1OC` (configuration not stated), the Potency entry in experiment [1], in experiment [2], in experiment [4] and in experiment [5] was “inactive” in each case. In addition, the Potency in experiment [3] was 1.51 µM (active).
For the molecule `CC1=Nc2ccccc2/C1=C\c1nc(-c2ccccc2)oc1O`, the Potency entry in experiment [1] and in experiment [3] was “inactive” throughout. Further, the activation in experiment [2] is 7.61% [at 17.1 µM, percent relative to cAMP agonist control]; in experiment [5], 18.1% [at 30.8 µM]. Moreover, the activity change, negative = inhibition in experiment [4] was -10.6% [at 30.8 µM].
For the molecule `CCOC(=O)c1sc2nc3c(SCC(=O)O)cc(C(=O)c4cc(F)ccc4O)cn3c(=O)c2c1C`, the Potency in experiment [1] is 9.53 µM (active). For the same molecule, the Potency entry in experiment [2], in experiment [3], in experiment [4] and in experiment [5] was “inactive” throughout.
Regarding `CCOc1ccccc1NC(=O)CSc1nccn1-c1cccc(C)c1`, the Potency entry in experiment [1], in experiment [2], in experiment [3], in experiment [4] and in experiment [5] was “inactive” in each case.
For `Cc1ccc(N=Cc2sc(O)c3ccccc23)c(C)c1`, the Potency entry in experiment [1] and in experiment [3] was “inactive” throughout. The activation is -3.2% [at 17.1 µM, percent relative to cAMP agonist control] in experiment [2] and 10.3% [at 30.8 µM] in experiment [5]. In addition, the activity change, negative = inhibition in experiment [4] is -0.317% [at 30.8 µM].
For `O=C(N=c1ccn(-c2nc3ccccc3nc2NS(=O)(=O)c2ccccc2)cc1)c1ccccc1Cl`, the Potency entry in experiment [1] and in experiment [4] was “inactive” throughout. Besides, the Potency in experiment [2] was 89.1 µM (active); in experiment [3], 75.7 µM (active); in experiment [5], 79.4 µM (active).
For the molecule `Cn1nc(-c2ccccc2)c2nc3ccccc3nc21`, the Potency in experiment [6] was 16.3 µM (active); in experiment [2], 100 µM (active); in experiment [3] it was 75.7 µM (active). In addition, the Potency result in experiment [1], in experiment [4] and in experiment [5] was “inactive” throughout.
Take `CCOC(=O)C1=C(C)N=c2s/c(=C/c3ccc(OCC(=O)O)c(OC)c3)c(=O)n2C1c1ccc(Cl)cc1` (configuration not stated): the Potency result in experiment [1], in experiment [2], in experiment [3], in experiment [4] and in experiment [5] was “inactive” throughout.
Consider `O=C(O)c1cccc(-c2ccc(/C=c3/sc4nc5ccccc5n4c3=O)o2)c1`, for which the Potency entry in experiment [1], in experiment [2], in experiment [3], in experiment [4] and in experiment [5] was “inactive” each time.
Regarding `O=C1c2cccc3c(N4CCCCC4)ccc(c23)C(=O)N1c1ccc(O)cc1`, the Potency entry in experiment [1], in experiment [3], in experiment [4] and in experiment [5] was “inactive” throughout. For the same molecule, the Potency in experiment [2] is 112 µM (active).
Regarding `O=C(N/N=C/c1cccnc1)c1cc(-c2ccccc2OCc2ccccc2)n[nH]1`, the Potency result in experiment [1], in experiment [3] and in experiment [4] was “inactive” throughout. Besides, the Potency in experiment [2] was 89.1 µM (active); in experiment [5] it was 25.1 µM (active).
Take `CC1=Nc2ccccc2/C1=C\c1nc(-c2ccc(F)cc2)oc1O`: the Potency was 29.1 µM (active) in experiment [6], 112 µM (active) in experiment [2] and 25.1 µM (active) in experiment [5]. For the same molecule, the Potency entry in experiment [1], in experiment [3] and in experiment [4] was “inactive” throughout.
Take `O=C(O)c1ccccc1C1=Nc2ccc(O)cc2Oc2cc(O)ccc21`: the Potency is 13 µM (active) in experiment [6] and 15.8 µM (active) in experiment [5]. Further, the Potency result in experiment [1] and in experiment [3] was “inactive” throughout. Moreover, the activation in experiment [2] was 14.2% [at 17.1 µM, percent relative to cAMP agonist control]. For the same molecule, the activity change, negative = inhibition in experiment [4] is -1.01% [at 30.8 µM].
As for `CC(C)(C)CNC(=O)c1cccc2c1C(=O)c1ccc(-c3cc4ccccc4o3)cc1S2(=O)=O`, the Potency entry in experiment [1], in experiment [3], in experiment [4] and in experiment [5] was “inactive” in each case. The Potency in experiment [2] is 79.4 µM (active).

Source of the values: PubChem BioAssay (NCATS).
